Assay results published in PubChem BioAssay.
Unmarked numbers belong to inactive results. The source made the active and inactive calls. No stated cut-off is given here; in the data, active means fold change permeability below about 0.7 or above about 1.3; inactive means in between.

Assay: compounds altering in vitro BBB leakiness – cell-based, FITC-avidin fluorescence, HTS, primary screen (AID 1963498); further: test concentration not given here
Conditions: brain endothelial barrier, actives lie on both sides

Row | SMILES | fold change permeability
1 | NCCc1c[nH]c2ccc(O)cc12 | 1
2 | CC(=O)c1c(O)c(C)c(O)c(Cc2c(O)c3c(c(C(=O)/C=C/c4ccccc4)c2O)OC(C)(C)C=C3)c1O | 2 (active)
3 | COC[C@H]1OC(=O)c2coc3c2[C@@]1(C)C1=C(C3=O)C2CCC(=O)[C@@]2(C)C[C@H]1OC(C)=O (stereo partly drawn) | 1.7 (active)
4 | Fc1ccc(C(OCCN2CCN(CCCc3ccccc3)CC2)c2ccc(F)cc2)cc1 | 1.6 (active)
5 | CC(=O)OCC1=C(C(=O)[O-])N2C(=O)[C@@H](NC(=O)CCC[C@@H](N)C(=O)[O-])[C@H]2SC1.[Zn+2] | 1
6 | N=C(N)c1ccc(CS(=O)(=O)F)cc1 | 1.2
7 | NC(=O)c1cc(N2CC2)c([N+](=O)[O-])cc1[N+](=O)[O-] | 1
8 | CC(NC(C)(C)C)C(=O)c1cccc(Cl)c1 (stereo not drawn) | 1
9 | NCC(O)c1ccc(O)cc1 (stereo not drawn) | 0.9
10 | NCCCP(=O)(O)O | 1.3 (active)
11 | COc1ccc2[nH]cc(CCN)c2c1 | 0.8
12 | CCCN(CCC)C1CCc2cccc(O)c2C1 (stereo not drawn) | 1
13 | NCCc1ccc(O)cc1 | 0.7 (active)
14 | CCCN1CCC[C@H](c2cccc(O)c2)C1 | 1
15 | O=[N+]([O-])c1cc(O)c(O)c([N+](=O)[O-])c1 | 1
16 | Cc1nnc2n1-c1sccc1C(c1ccccc1)=NC2 | 1.1
17 | O=C(O)c1nn(Cc2ccc(Cl)cc2Cl)c2ccccc12 | 1.9 (active)
18 | CC(=O)NBr | 1
